# According to PubChem BioAssay (EPA / NIEHS):
# Records with an inconclusive call do not appear. The source made the active and inactive calls. How the source made its calls, unless noted: active means hit-call score of the fitted dose curve at least 0.9, where 1 is the maximum; inactive means score below 0.9.
# Columns and labels:
# [1] = TOX21_PR_BLA_Followup_Antagonist_viability: Viability Assessment in the Tox21 HEK293 Progesterone Receptor (PR) Antagonism Beta-lactamase Follow-Up Assay (AID 2283936; active means hit-call score of the fitted dose curve at least 0.9, where 1 is the maximum;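 further: hits lower the luminescence signal meaning cytotoxicity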)
# Procedure, shortened: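 PR-UAS-bla HEK293T cells (3,000/well, 2% charcoal-stripped FBS) given compound plus R5020 agonist, 16 h at 37C. CellTiter-Glo added after bla read, 30 min at room temperature; luminescence loss indicates cytotoxicity.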
# PGR (gene 5241) = PGR (gene 5241) (UniProt P06401); assay: TOX21_PR_LUC_Followup_Antagonist: Tox21 HEK293 Progesterone Receptor (PR) Antagonism Luciferase Follow-Up Assay (AID 2283938; active means hit-call score of the fitted dose curve at least 0.9, where 1 is the maximum;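 further: curve fitted upward as signal gain over DMSO baseline despite antagonist label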)
# Chain of PGR (gene 5241) (P06401 whole entry, looked up): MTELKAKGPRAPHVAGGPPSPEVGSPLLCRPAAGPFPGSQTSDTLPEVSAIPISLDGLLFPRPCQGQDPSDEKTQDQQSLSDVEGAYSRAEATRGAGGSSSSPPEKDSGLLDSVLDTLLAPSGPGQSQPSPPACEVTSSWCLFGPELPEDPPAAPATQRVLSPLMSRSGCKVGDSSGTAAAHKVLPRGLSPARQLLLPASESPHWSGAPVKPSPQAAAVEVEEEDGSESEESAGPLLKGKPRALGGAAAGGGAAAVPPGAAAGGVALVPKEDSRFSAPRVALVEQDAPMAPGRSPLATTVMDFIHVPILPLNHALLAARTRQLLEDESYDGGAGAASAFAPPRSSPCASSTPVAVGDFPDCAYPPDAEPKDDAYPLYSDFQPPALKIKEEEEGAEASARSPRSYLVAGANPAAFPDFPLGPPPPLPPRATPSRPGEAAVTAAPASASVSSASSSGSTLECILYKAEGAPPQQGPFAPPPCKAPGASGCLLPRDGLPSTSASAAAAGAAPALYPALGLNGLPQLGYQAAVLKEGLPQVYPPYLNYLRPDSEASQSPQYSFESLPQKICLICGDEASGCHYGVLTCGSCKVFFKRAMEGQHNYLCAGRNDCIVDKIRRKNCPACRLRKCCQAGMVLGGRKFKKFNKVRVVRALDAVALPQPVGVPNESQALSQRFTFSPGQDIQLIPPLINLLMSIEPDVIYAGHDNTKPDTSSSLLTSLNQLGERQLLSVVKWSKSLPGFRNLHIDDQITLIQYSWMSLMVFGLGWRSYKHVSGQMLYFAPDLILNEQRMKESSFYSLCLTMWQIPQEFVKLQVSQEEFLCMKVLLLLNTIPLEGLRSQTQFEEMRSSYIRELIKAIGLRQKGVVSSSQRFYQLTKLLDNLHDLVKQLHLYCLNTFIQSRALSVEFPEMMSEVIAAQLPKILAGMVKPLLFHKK
# Procedure, shortened: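 Luciferase reporter in HEK293-PR-A-luc cells: 16 h compound treatment at 37C, ONE-Glo luminescence detection, DMSO as negative control and baseline.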
# [2] = TOX21_PR_LUC_Followup_Antagonist_viability: Viability Assessment in the Tox21 HEK293 Progesterone Receptor (PR) Antagonism Luciferase Follow-Up Assay (AID 2283940; active means hit-call score of the fitted dose curve at least 0.9, where 1 is the maximum)
# Procedure, shortened: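 Multiplexed viability counter-screen: after 5 days in charcoal-stripped-FBS medium, HEK293-PR-A-luc cells are plated, pinned with DMSO-dissolved compounds for 16 h at 37C, and ATP content is quantified luminescently via CellTiter-Glo.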
# [3] = TOX21_PR_LUC_Followup_Agonist_viability: Viability Assessment in the Tox21 HEK293 Progesterone Receptor (PR) Agonism Luciferase Follow-Up Assay (AID 2283941; active means hit-call score of the fitted dose curve at least 0.9, where 1 is the maximum;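 further: loss of signal means cytotoxicity so actives lower viability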)
# Procedure, shortened: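 Cells were kept 5 days in charcoal-stripped serum medium before plating HEK293-PR-A-luc at 3,000 cells/well. After 5 h they received DMSO-dissolved compound and incubated 16 h at 37C. Viability was taken from CellTiter-Glo ATP luminescence.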
# [4] = CCTE_Harrill_HTTr_Viability_DMEM_6hr: (Pilot) CCTE's 6-hour Cell Viability Assessment for the High-Throughput Transcriptomics (HTTr) Platform, in MCF-7 cells cultured in DMEM + 10% fetal bovine serum, Harrill Lab (AID 2283973)
# Procedure, shortened: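 MCF-7 cells in DMEM + 10% FBS, eight-point dilution series, 6 h exposure. Membrane integrity by propidium iodide exclusion with high-content imaging; bidirectional fit versus DMSO.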
# [5] = CCTE_Harrill_HTTr_Viability_DMEM_12hr: (Pilot) CCTE's 12-hour Cell Viability Assessment for the High-Throughput Transcriptomics (HTTr) Platform, in MCF-7 cells cultured in DMEM + 10% fetal bovine serum, Harrill Lab (AID 2283974)
# Procedure, shortened: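 MCF-7 cells in DMEM + 10% FBS exposed 12 h to an eight-point dilution series; membrane integrity scored by propidium iodide exclusion with high-content imaging, bidirectional fitting versus DMSO.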
# [6] = CCTE_Harrill_HTTr_Viability_DMEM_24hr: (Pilot) CCTE's 24-hour Cell Viability Assessment for the High-Throughput Transcriptomics (HTTr) Platform, in MCF-7 cells cultured in DMEM + 10% fetal bovine serum, Harrill Lab (AID 2283975)
# Procedure, shortened: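 MCF-7 cells in DMEM with 10% FBS exposed for 24 hours to an eight-point dilution series. Membrane integrity by propidium iodide exclusion with high content imaging; bidirectional fit against DMSO.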
# [7] = CCTE_Harrill_HTTr_Viability_PRF_DMEM_6hr: (Pilot) CCTE's 6-hour Cell Viability Assessment for the High-Throughput Transcriptomics (HTTr) Platform, in MCF-7 cells cultured phenol red-free DMEM + 10% charcoal-stripped fetal bovine serum, Harrill Lab (AID 2283976)
# Procedure, shortened: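 MCF-7 cells in phenol red-free DMEM with 10% charcoal-stripped FBS exposed 6 hours to an eight-point dilution series. Propidium iodide exclusion imaged; curves fitted bidirectionally against DMSO.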
# [8] = CCTE_Harrill_HTTr_Viability_PRF_DMEM_12hr: (Pilot) CCTE's 12-hour Cell Viability Assessment for the High-Throughput Transcriptomics (HTTr) Platform, in MCF-7 cells cultured in phenol red-free DMEM + 10% charcoal-stripped fetal bovine serum, Harrill Lab (AID 2283977)
# Procedure, shortened: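 MCF-7 cells in phenol red-free DMEM with 10% charcoal-stripped FBS exposed 12 hours to an eight-point dilution series. Viability assessed by high-content imaging of propidium iodide exclusion; bidirectional fit versus DMSO.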
# [9] = CCTE_Harrill_HTTr_Viability_PRF_DMEM_24hr: (Pilot) CCTE's 24-hour Cell Viability Assessment for the High-Throughput Transcriptomics (HTTr) Platform, in MCF-7 cells cultured in phenol red-free DMEM + 10% charcoal-stripped fetal bovine serum, Harrill Lab (AID 2283980)
# Procedure, shortened: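 MCF-7 cells in phenol red-free DMEM with 10% charcoal-stripped FBS, eight-point dilution series, 24 h exposure. Membrane integrity by propidium iodide exclusion with high content imaging; bidirectional fit vs DMSO.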
# [10] = CCTE_Harrill_HTTr_Apoptosis_DMEM_6hr: (Pilot) CCTE's 6-hour Apoptosis Assessment for the High-Throughput Transcriptomics (HTTr) Platform, in MCF-7 cells cultured in DMEM + 10% fetal bovine serum, Harrill Lab (AID 2283981)
# Procedure, shortened: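 Caspase-3/7 activation read by high content imaging with CellEvent Caspase 3/7 Green in MCF-7 cells (DMEM + 10% FBS), 6 h after dosing; eight-point dilution series. Bidirectional fitting relative to DMSO baseline.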
# [11] = CCTE_Harrill_HTTr_Apoptosis_DMEM_12hr: (Pilot) CCTE's 12-hour Apoptosis Assessment for the High-Throughput Transcriptomics (HTTr) Platform, in MCF-7 cells cultured in DMEM + 10% fetal bovine serum, Harrill Lab (AID 2283982)
# Procedure, shortened: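 MCF-7 cells in DMEM + 10% FBS, exposed 12 h to an eight-point dilution series; caspase-3/7 activation imaged with CellEvent Green. Bidirectional fit versus DMSO.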
# [12] = CCTE_Harrill_HTTr_Apoptosis_DMEM_24hr: (Pilot) CCTE's 24-hour Apoptosis Assessment for the High-Throughput Transcriptomics (HTTr) Platform, in MCF-7 cells cultured in DMEM + 10% fetal bovine serum, Harrill Lab (AID 2283983)
# Procedure, shortened: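 MCF-7 cells in DMEM + 10% FBS, eight-point dilution series, 24 h exposure. Caspase-3/7 activation imaged by high-content imaging with CellEvent Caspase 3/7 Green. Bidirectional curve fitting against DMSO baseline.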
# [13] = molecular target: Thyroid hormone receptor alpha (Rattus norvegicus) + Thyroid hormone receptor beta (Rattus norvegicus) (UniProt P18113+P63059); assay: TOX21_TR_LUC_GH3_Antagonist_Followup: Tox21 GH3 Thyroid Hormone Receptor Antagonism Luciferase Follow-Up Assay (AID 2283942; active means hit-call score of the fitted dose curve at least 0.9, where 1 is the maximum)
# Procedure, shortened: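 Antagonist mode: GH3 cells seeded 1,500/well, compounds at 15 concentrations (92 uM to 5nM final) plus T3 at 1.0 nM final, 24 h at 37C. Luciferase read with ONE-Glo after 30 min at room temperature.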
# THRA (gene 7067) = THRA (gene 7067) (UniProt P10827); assay: TOX21_TRA_COA_Antagonist_Followup_ratio: Tox21 Thyroid Hormone Receptor alpha Antagonism through Coactivator Recruitment Follow-Up Assay, Ratio (AID 2283953; active means hit-call score of the fitted dose curve at least 0.9, where 1 is the maximum)
# Chain of THRA (gene 7067) (P10827 whole entry, looked up, the tested form may be a part): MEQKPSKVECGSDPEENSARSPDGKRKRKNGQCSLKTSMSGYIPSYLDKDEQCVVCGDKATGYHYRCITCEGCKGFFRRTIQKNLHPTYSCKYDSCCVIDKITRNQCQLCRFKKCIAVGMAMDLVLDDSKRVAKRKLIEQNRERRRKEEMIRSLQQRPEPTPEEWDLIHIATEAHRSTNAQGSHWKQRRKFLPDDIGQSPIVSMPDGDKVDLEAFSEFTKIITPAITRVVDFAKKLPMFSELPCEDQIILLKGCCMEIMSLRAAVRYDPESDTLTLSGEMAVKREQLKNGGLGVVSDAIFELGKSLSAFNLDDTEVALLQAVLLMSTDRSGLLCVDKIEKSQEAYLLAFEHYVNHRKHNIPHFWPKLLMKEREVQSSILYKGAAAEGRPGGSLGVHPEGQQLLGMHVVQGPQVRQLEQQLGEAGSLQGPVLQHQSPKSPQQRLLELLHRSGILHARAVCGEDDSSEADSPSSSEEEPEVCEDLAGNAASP
# Procedure, shortened: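 520:495 nm emission ratio (excitation 340 nm) reports fluorescein-SRC-2 peptide recruitment to GST-TRα LBD by TR-FRET with Tb anti-GST antibody. Values were normalized to DMSO (0%) and T3 control wells (100%); loss of signal indicated antagonism.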
# THRB (gene 7068) [14] = molecular target: THRB (gene 7068) (UniProt P10828); assay: TOX21_TRB_BLA_Antagonist_Followup_ratio: Tox21 Thyroid Hormone Receptor beta Antagonism Beta-lactamase (BLA) Follow-Up Assay, Ratio (AID 2283958; active means hit-call score of the fitted dose curve at least 0.9, where 1 is the maximum)
# Chain of THRB (gene 7068) (P10828 whole entry, looked up, the tested form may be a part): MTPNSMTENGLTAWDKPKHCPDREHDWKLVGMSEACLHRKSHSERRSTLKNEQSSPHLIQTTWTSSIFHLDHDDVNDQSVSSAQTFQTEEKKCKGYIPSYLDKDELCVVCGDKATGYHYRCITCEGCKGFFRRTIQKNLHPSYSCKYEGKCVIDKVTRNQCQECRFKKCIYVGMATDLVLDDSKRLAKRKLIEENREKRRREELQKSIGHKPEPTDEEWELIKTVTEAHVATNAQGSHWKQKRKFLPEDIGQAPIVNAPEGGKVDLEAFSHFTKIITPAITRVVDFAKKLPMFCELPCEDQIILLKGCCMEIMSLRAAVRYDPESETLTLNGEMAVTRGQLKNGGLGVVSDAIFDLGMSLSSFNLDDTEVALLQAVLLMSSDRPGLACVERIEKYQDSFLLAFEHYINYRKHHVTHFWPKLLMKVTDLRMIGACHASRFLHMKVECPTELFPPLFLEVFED
# Procedure, shortened: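 HEK293T TRb-bla (GAL4 DBD + hTRβ LBD), 2% cs-FBS phenol red-free DMEM, 5 h attach; cpds 11-pt triplicate, 18 h 37C; CCF4-AM 2 h RT; 460/530 ratio vs DMSO; CellTiter-Glo viability same wells.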
# [15] = TOX21_TRB_BLA_Antagonist_Followup_viability: Viability Assessment in the Tox21 Thyroid Hormone Receptor beta Antagonism Beta-lactamase (BLA) Follow-Up Assay (AID 2283961; active means hit-call score of the fitted dose curve at least 0.9, where 1 is the maximum)
# Procedure, shortened: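 In the same wells as the reporter read, cell health was gauged by CellTiter-Glo ATP luminescence, with signal loss indicating reduced viability. Cells had been exposed to test compounds for 18 h.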
# THRB (gene 7068) [16] = molecular target: THRB (gene 7068) (UniProt P10828); assay: TOX21_TRB_COA_Antagonist_Followup_ratio: Tox21 Thyroid Hormone Receptor beta Antagonism through Coactivator Recruitment Follow-Up Assay, Ratio (AID 2283967; active means hit-call score of the fitted dose curve at least 0.9, where 1 is the maximum)
# Procedure, shortened: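 Cell-free TR-FRET: GST-TRb LBD (5.0 nM) with fluorescein-SRC-2 peptide (200 nM) and Tb anti-GST antibody (2 nM), 0.10% BSA. 520:495 nm emission ratio normalized to DMSO (0%) and T3 (100%).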
# [17] = molecular target: Retinoic acid receptor RXR-alpha (Homo sapiens) (UniProt P19793); assay: TOX21_TR_RXR_BLA_Antagonist_Followup_ratio: Tox21 Thyroid Hormone Receptor beta Retinoid X Receptor alpha (RXRa) Antagonism Beta-lactamase (BLA) Follow-Up Assay, Ratio (AID 2283972; active means hit-call score of the fitted dose curve at least 0.9, where 1 is the maximum)
# Chain of Retinoic acid receptor RXR-alpha (Homo sapiens) (P19793 whole entry, looked up): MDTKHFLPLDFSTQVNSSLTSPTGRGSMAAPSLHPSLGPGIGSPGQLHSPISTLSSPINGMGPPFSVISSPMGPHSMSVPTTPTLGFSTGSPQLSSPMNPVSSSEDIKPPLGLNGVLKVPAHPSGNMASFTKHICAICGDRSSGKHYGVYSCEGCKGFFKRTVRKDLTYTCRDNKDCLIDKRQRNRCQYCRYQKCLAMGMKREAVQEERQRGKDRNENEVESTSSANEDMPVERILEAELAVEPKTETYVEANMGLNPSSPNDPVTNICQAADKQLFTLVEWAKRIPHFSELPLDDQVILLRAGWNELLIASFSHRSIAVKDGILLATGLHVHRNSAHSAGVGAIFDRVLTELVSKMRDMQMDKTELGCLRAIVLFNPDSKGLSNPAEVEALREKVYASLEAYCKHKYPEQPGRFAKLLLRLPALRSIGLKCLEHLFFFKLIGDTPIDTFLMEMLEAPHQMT
# Procedure, shortened: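 Compounds were tested in triplicate at 11 concentrations on RXRa-bla HEK293T cells for 16 h. Substrate cleavage ratio, normalized to DMSO, gave the endpoint.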
# [18] = TOX21_TR_RXR_BLA_Antagonist_Followup_viability: Viability Assessment in the Tox21 Thyroid Hormone Receptor beta Retinoid X Receptor alpha (RXRa) Antagonism Beta-lactamase (BLA) Follow-Up Assay (AID 2283979; active means hit-call score of the fitted dose curve at least 0.9, where 1 is the maximum)
# Procedure, shortened: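 RXRa-bla HEK293T cells (2,500/well, phenol red-free DMEM, 2% charcoal-stripped FBS) were attached 5 h, then exposed to compounds at 11 concentrations in triplicate for 16 h at 37C. Viability measured by CellTiter-Glo ATP luminescence, bidirectional fitting versus DMSO.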
structure (smiles),measurement,setting,value
CCCN(CCOc1c(Cl)cc(Cl)cc1Cl)C(=O)n1ccnc1,outcome,[1],inactive
same,AC50,PGR (gene 5241),57.9 µM (active)
same,outcome,[2],inactive
same,outcome,[3],inactive
same,outcome,[4],inactive
same,outcome,[5],inactive
same,outcome,[6],inactive
same,outcome,[7],inactive
same,outcome,[8],inactive
same,AC50,[9],9.92 µM (active)
same,outcome,[10],inactive
same,outcome,[11],inactive
same,outcome,[12],inactive
O=C(O)C(F)(F)C(F)(F)C(F)(F)C(F)(F)C(F)(F)C(F)(F)C(F)(F)F,outcome,[4],inactive
same,outcome,[5],inactive
same,outcome,[6],inactive
same,outcome,[7],inactive
same,outcome,[8],inactive
same,outcome,[9],inactive
same,outcome,[10],inactive
same,outcome,[11],inactive
same,outcome,[12],inactive
O=S(=O)(O)C(F)(F)C(F)(F)C(F)(F)C(F)(F)C(F)(F)C(F)(F)C(F)(F)C(F)(F)F,outcome,[4],inactive
same,outcome,[5],inactive
same,outcome,[6],inactive
same,outcome,[7],inactive
same,outcome,[8],inactive
same,outcome,[9],inactive
same,outcome,[10],inactive
same,outcome,[11],inactive
same,outcome,[12],inactive
COP(=S)(OC)Oc1ccc([N+](=O)[O-])cc1,outcome,[1],inactive
same,AC50,PGR (gene 5241),33.5 µM (active)
same,outcome,[2],inactive
same,outcome,[3],inactive
ClC1C(Cl)C(Cl)C(Cl)C(Cl)C1Cl (stereo not given),outcome,[1],inactive
same,outcome,PGR (gene 5241),inactive
same,outcome,[3],inactive
CC1(c2ccc(Oc3ccccc3)cc2)OC(=O)N(Nc2ccccc2)C1=O (stereo not given),AC50,[13],25.7 µM (active)
same,outcome,THRA (gene 7067),inactive
same,outcome,THRB (gene 7068) [14],inactive
same,AC50,[15],22 µM (active)
same,outcome,THRB (gene 7068) [16],inactive
same,AC50,[17],28.9 µM (active)
same,AC50,[18],38.5 µM (active)
